Tested on: CSNK1G3
Conditions: concentration: 1 μM, replicates: in singlicate; n = 1
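Further: KINOMEscan kinase panel screen.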

Structure (SMILES) | %Inh [%]
O=c1cc(N2CCOCC2)nc2n(Cc3cccc(Cl)c3Cl)c(C3CC3)nn12 [GSK2358994] | 23
CCc1nc(-c2cccc(C)c2)c(-c2ccnc(NCc3ccccc3)c2)s1 | 0
COc1cc2c(cc1OCCN1CCN(C)CC1)ncc1c3ccc(C#N)cc3[nH]c21 | 0
NCC(NC(=O)c1cc(-c2cn[nH]c2)c(-c2ccnc3[nH]ccc23)s1)c1ccccc1.O=C(O)C(F)(F)F.O=C(O)C(F)(F)F (stereo not drawn) [GSK1325775] | 81
O=c1cc(N2CCOCC2)nc2n(Cc3cccc4ccccc34)ccn12 [GSK2333389] | 20
O=C(Nc1n[nH]c2cc(-c3cccc(F)c3)ccc12)C1CC1 [SB-735464] | 0
C[C@@H](Oc1cc(-n2cnc3ccc(NC(=O)NC(C)(C)C)cc32)sc1C(N)=O)c1ccccc1Cl [GSK346294] | 32
Cn1ccc2ncnc(Oc3ccc(NC(=O)Nc4ccncc4)c(Cl)c3)c21 | 0
Nc1nc(-c2ccc3c(N)n[nH]c3c2)cc(N2CCCC2)n1 [GSK2227430] | 19
O=C(NOCC1CC1)c1ccc(F)c(F)c1Nc1ccc(I)cc1Cl | 0
Cn1cc(-c2ccc3c(c2)CCN3C(=O)Cc2ccccc2Cl)c2c(N)ncnc21 [GSK2608885] | 20
COc1ccc(S(=O)(=O)NC2CCN(c3cc(C)nc(Nc4cccc(C#N)c4)n3)CC2)cc1.O=C(O)C(F)(F)F [GSK1653539] | 30
Cc1ccc(C(=O)NCC(N)=O)cc1-n1c(C)cc(OCc2ccc(F)cc2F)c(Br)c1=O | 8
N#Cc1ccc(-c2cc(-c3c[nH]nc3-c3ccccn3)ccn2)cc1 [GW693028] | 8
Fc1ccc(-c2ncn(CCCN3CCOCC3)c2-c2cccnc2)cc1 [SB-211743] | 17
COc1cc2ncn(-c3cc(OCc4sccc4Cl)c(C(N)=O)s3)c2cc1OC [GSK448459] | 13
O=C(NCCNc1ccnc(Nc2ccc(F)cc2)n1)c1cc2ccccc2s1 [GSK1379874] | 21

Structure (SMILES) | %Inh [%]
CCc1ccnc(/C=C/c2n[nH]c3cc(Sc4ccccc4C(=O)NC)ccc23)c1 | 0
Cc1nnc(-c2ccc3ncc(-c4ccc(S(C)=O)cc4)n3c2)o1 (stereo not drawn) | 0
CCn1cnc2c(N)ncnc21 [GW345098] | 16
Nc1nccc(-c2c(-c3ccc(F)cc3)ncn2C2CCN(CC(F)(F)F)CC2)n1 [SB-236560] | 0
O=C(NCCNc1ccnc(Nc2ccc(F)cc2)n1)Nc1ccccc1F [GSK1379880] | 16
O=c1cc(N2CCOCC2)nc2n(Cc3cccc(C(F)(F)F)c3)ccn12 [GSK2297543] | 8
COc1ccc(Nc2nccc(N3CCC(NC(=O)Nc4cc(C)ccc4C)C3)n2)cc1 (stereo not drawn) [GSK1379741] | 14
O=C1NC(=O)C(N2CCc3ccccc32)=C1c1cccc(Cl)c1 [SB-408010] | 0
Cc1c(Cn2c(C)nn3c(=O)cc(N4CCOC(C)C4)nc23)cccc1C(F)(F)F (stereo not drawn) [GSK2344444] | 18
Fc1ccc(-c2ncn(CCCN3CCOCC3)c2-c2ccccn2)cc1 [SB-211742] | 0
Cc1c2ccc(N(C)c3ccnc(Nc4cccc(S(N)(=O)=O)c4)n3)cc2nn1Cc1ccccc1.Cl.Cl [GW787226] | 0
CC(C)(C)n1cnc2c(N)ncnc21 [SKF-97359] | 2
COCCNC(=O)c1ccc(-c2cc(C(=O)NC3CC3)cc(F)c2C)cc1 [GW868318] | 8
Cc1cccc(-c2nc(Nc3ccc4ncsc4c3)c3ccccc3n2)n1 [GW867588] | 0
CN(C(=O)c1ccc(-c2cc(-c3c[nH]nc3-c3ccccn3)ccn2)cc1)C1CCOCC1 [GW810083] | 0
Cc1ccc(NC(=O)c2ccnc(N3CCN(C)CC3)c2)cc1-c1ccc(C(=O)NCC2CC2)cc1 [GW775604] | 0

Tested on: CSNK2A1
Conditions: concentration: 1 μM, replicates: in singlicate; n = 1

Structure (SMILES) | %Inh [%]
CCc1nc(-c2cccc(C)c2)c(-c2ccnc(NCc3ccccc3)c2)s1 | 0
COc1cc2c(cc1OCCN1CCN(C)CC1)ncc1c3ccc(C#N)cc3[nH]c21 | 73
NCC(NC(=O)c1cc(-c2cn[nH]c2)c(-c2ccnc3[nH]ccc23)s1)c1ccccc1.O=C(O)C(F)(F)F.O=C(O)C(F)(F)F (stereo not drawn) [GSK1325775] | 15
O=c1cc(N2CCOCC2)nc2n(Cc3cccc4ccccc34)ccn12 [GSK2333389] | 13
O=C(Nc1n[nH]c2cc(-c3cccc(F)c3)ccc12)C1CC1 [SB-735464] | 3
C[C@@H](Oc1cc(-n2cnc3ccc(NC(=O)NC(C)(C)C)cc32)sc1C(N)=O)c1ccccc1Cl [GSK346294] | 2
Cn1ccc2ncnc(Oc3ccc(NC(=O)Nc4ccncc4)c(Cl)c3)c21 | 0
Nc1nc(-c2ccc3c(N)n[nH]c3c2)cc(N2CCCC2)n1 [GSK2227430] | 0
O=C(NOCC1CC1)c1ccc(F)c(F)c1Nc1ccc(I)cc1Cl | 0
Cn1cc(-c2ccc3c(c2)CCN3C(=O)Cc2ccccc2Cl)c2c(N)ncnc21 [GSK2608885] | 0
COc1ccc(S(=O)(=O)NC2CCN(c3cc(C)nc(Nc4cccc(C#N)c4)n3)CC2)cc1.O=C(O)C(F)(F)F [GSK1653539] | 0
Cc1ccc(C(=O)NCC(N)=O)cc1-n1c(C)cc(OCc2ccc(F)cc2F)c(Br)c1=O | 0
N#Cc1ccc(-c2cc(-c3c[nH]nc3-c3ccccn3)ccn2)cc1 [GW693028] | 0
CC(C)(CN)c1nc(-c2ccc(Cl)c(O)c2)c(-c2ccncc2)[nH]1.O=C(O)C(F)(F)F [SB-477794] | 0
Fc1ccc(-c2ncn(CCCN3CCOCC3)c2-c2cccnc2)cc1 [SB-211743] | 0
COc1cc2ncn(-c3cc(OCc4sccc4Cl)c(C(N)=O)s3)c2cc1OC [GSK448459] | 25
O=C(NCCNc1ccnc(Nc2ccc(F)cc2)n1)c1cc2ccccc2s1 [GSK1379874] | 7

Structure (SMILES) | %Inh [%]
CCc1ccnc(/C=C/c2n[nH]c3cc(Sc4ccccc4C(=O)NC)ccc23)c1 | 0
Cc1nnc(-c2ccc3ncc(-c4ccc(S(C)=O)cc4)n3c2)o1 (stereo not drawn) | 0
CCn1cnc2c(N)ncnc21 [GW345098] | 12
Nc1nccc(-c2c(-c3ccc(F)cc3)ncn2C2CCN(CC(F)(F)F)CC2)n1 [SB-236560] | 0
O=C(NCCNc1ccnc(Nc2ccc(F)cc2)n1)Nc1ccccc1F [GSK1379880] | 0
O=c1cc(N2CCOCC2)nc2n(Cc3cccc(C(F)(F)F)c3)ccn12 [GSK2297543] | 0
COc1ccc(Nc2nccc(N3CCC(NC(=O)Nc4cc(C)ccc4C)C3)n2)cc1 (stereo not drawn) [GSK1379741] | 0
O=C1NC(=O)C(N2CCc3ccccc32)=C1c1cccc(Cl)c1 [SB-408010] | 0
Cc1c(Cn2c(C)nn3c(=O)cc(N4CCOC(C)C4)nc23)cccc1C(F)(F)F (stereo not drawn) [GSK2344444] | 12
Fc1ccc(-c2ncn(CCCN3CCOCC3)c2-c2ccccn2)cc1 [SB-211742] | 0
Cc1c2ccc(N(C)c3ccnc(Nc4cccc(S(N)(=O)=O)c4)n3)cc2nn1Cc1ccccc1.Cl.Cl [GW787226] | 0
CC(C)(C)n1cnc2c(N)ncnc21 [SKF-97359] | 0
COCCNC(=O)c1ccc(-c2cc(C(=O)NC3CC3)cc(F)c2C)cc1 [GW868318] | 0
Cc1cccc(-c2nc(Nc3ccc4ncsc4c3)c3ccccc3n2)n1 [GW867588] | 0
CN(C(=O)c1ccc(-c2cc(-c3c[nH]nc3-c3ccccn3)ccn2)cc1)C1CCOCC1 [GW810083] | 0
Cc1ccc(NC(=O)c2ccnc(N3CCN(C)CC3)c2)cc1-c1ccc(C(=O)NCC2CC2)cc1 [GW775604] | 0
